Laboratory results reported in PubChem BioAssay (Tox21).
Records with an inconclusive call do not appear. Calls of active or inactive are those of the source. Unless noted, the call rests on the fitted dose curve; in most records, active means well fitted curve in the direction sought with a large enough effect in the repeat runs; inconclusive means weak or mixed curves; inactive means no such curve, though single readings can be large; an effect the other way counts as inactive or inconclusive.

How the values were obtained:
[1] = qHTS assay to identify small molecule agonists of H2AX (AID 1224845; active means well fitted activation curve with a large enough effect in the signal ratio in the repeat runs, not every such curve was filed as active; the % refers to the signal ratio)
Procedure, shortened: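 Wild-type CHO-K1 cells, plated overnight, exposed 3hr at 37C to 15 concentrations (0.76% DMSO final). Lysed, then HTRF anti-pH2AX (S139) cryptate and anti-H2AX-d2 antibodies, 24 hr room temperature; 665/620 nm emission read.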

[2] = qHTS assay to identify small molecule agonists of the hypoxia (HIF-1) signaling pathway (AID 1224846; active means well fitted activation curve with a large enough effect in the signal ratio in the repeat runs, not every such curve was filed as active; the % refers to the signal ratio)
Procedure, shortened: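 HRE-bla ME-180 beta-lactamase reporter cells in medium with 0.5% dialyzed FBS, pre-incubated 5 h then exposed to compounds 17 h at 37C, 5% CO2; reporter induction read with CCF4-AM FRET substrate.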

[3] = qHTS assay to identify small molecule agonists of H2AX - cell viability counter screen (AID 1224847; calls by dose curve; further: top concentration of the series differs between compounds; nearly all actives have a fitted effect of over 30% in size)
Procedure, shortened: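 After overnight plating of 1000 CHO-K1 cells per well, a 15-concentration compound series was applied for 3 hr at 37C. Luminescence from CellTiter-Glo, read following 30 min at room temperature, reflected cell viability.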

[4] = qHTS assay to identify small molecule antagonists of the estrogen related receptor (ERR) signaling pathway from Tox21 library (AID 1224848); further: nearly all actives have a fitted effect of over 50% in size
Procedure, shortened: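 ERR reporter cell line (from NTP) seeded 2,000 cells/well, rested 6 h at 37 C/5% CO2, then pin-dosed with compounds in DMSO. After 18 h at 37 C, ONE-Glo added; luminescence read after 30 min at room temperature.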

[5] = qHTS assay to identify small molecule agonists of the estrogen related receptor (ERR) signaling pathway from Tox21 library (AID 1224849; calls by dose curve; further: nearly all actives have a fitted effect of over 15% in size)
Procedure, shortened: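 ERR reporter cells (NTP line) pre-incubated 6 hours at 37 C, then exposed to compounds for 18 hours at 37 C. ONE-Glo luciferase luminescence was read after 30 minutes at room temperature.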

[6] = qHTS RealTime-Glo MT Cell Viability Assay in HEK293 cells - 32 hour (AID 1224868); further: top concentration of the series differs between compounds; nearly all actives have a fitted effect of over 50% in size
Procedure, shortened: (§1)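 Cells + reagent dispensed (600 cells/well, HEK293) → 5 h at 37 C/5% CO2 → 23 nL compound in DMSO pinned → 40 h at 37 C → luminescence read at 0, 8, 16, 24, 32, 40 h.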

[7] = A CellTox Green Cytotoxicity Assay to monitor cytotoxicity in HEK293 cells - 0 hour (AID 1224869); further: nearly all actives have a fitted effect of over 50% in size
Procedure, shortened: (§2)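 HEK293 cells, 600/well, were preincubated 5 hours and then exposed to compounds at 37 C for up to 40 hours. A cell-impermeant cyanine dye staining dead-cell DNA was read by fluorescence at 0, 8, 16, 24, 32 and 40 h time points.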

[8] = A CellTox Green Cytotoxicity Assay to monitor cytotoxicity in HEK293 cells - 40 hour (AID 1224871); further: nearly all actives have a fitted effect of over 45% in size
Procedure, shortened: as §2

[9] = qHTS RealTime-Glo MT Cell Viability Assay in HEK293 cells - 16 hour (AID 1224872); further: top concentration of the series differs between compounds; nearly all actives have a fitted effect of over 50% in size
Procedure, shortened: as §1

[10] = qHTS RealTime-Glo MT Cell Viability Assay in HepG2 cells - 8 hour (AID 1224873); further: nearly all actives have a fitted effect of over 55% in size
Procedure, shortened: (§3)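 HepG2 cells (600/well) mixed with RealTime-Glo MT reagent, settled 5 h at 37 C/5% CO2 before compound addition. Nonlytic NanoLuc luminescence from viable-cell prosubstrate reduction read repeatedly during 40 h treatment at 37 C.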

[11] = qHTS RealTime-Glo MT Cell Viability Assay in HEK293 cells - 40 hour (AID 1224874); details: RealTime-Glo luminescence; max response: stronger effect = lower value; further: nearly all actives have a fitted effect of over 50% in size
Procedure, shortened: (§4)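 600 cells/well were plated with the nonlytic NanoLuc/prosubstrate reagent, pre-incubated 5 h, then given 23 nL of compound in DMSO. Incubation at 37 C for 40 h, with luminescence from viable-cell-reduced substrate read repeatedly from 0 h.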

[12] = A CellTox Green Cytotoxicity Assay to monitor cytotoxicity in HEK293 cells - 24 hour (AID 1224875); further: series mostly up to about 77 µM; nearly all actives have a fitted effect of over 45% in size
Procedure, shortened: as §2

[13] = A CellTox Green Cytotoxicity Assay to monitor cytotoxicity in HepG2 cells - 16 hour (AID 1224876); further: nearly all actives have a fitted effect of over 45% in size
Procedure, shortened: (§5)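 HepG2 cells, 600/well, preincubated 5 h with CellTox Green dye, then exposed to Tox21 compounds in DMSO at 37 C for up to 40 h. Dead-cell DNA fluorescence read at the indicated time point.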

[14] = qHTS RealTime-Glo MT Cell Viability Assay in HepG2 cells - 32 hour (AID 1224877); further: nearly all actives have a fitted effect of over 55% in size
Procedure, shortened: (§6)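 Real-time, nonlytic viability: 600 HepG2 cells/well mixed with NanoLuc enzyme plus prosubstrate; 5 h settle, compound (DMSO) added by pintool; luminescence monitored over 40 h at 37 C.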

[15] = A CellTox Green Cytotoxicity Assay to monitor cytotoxicity in HepG2 cells - 24 hour (AID 1224878); further: nearly all actives have a fitted effect of over 45% in size
Procedure, shortened: as §5

[16] = A CellTox Green Cytotoxicity Assay to monitor cytotoxicity in HepG2 cells - 40 hour (AID 1224879); further: nearly all actives have a fitted effect of over 40% in size
Procedure, shortened: as §5

[17] = qHTS RealTime-Glo MT Cell Viability Assay in HEK293 cells - 0 hour (AID 1224880)
Procedure, shortened: as §4

[18] = A CellTox Green Cytotoxicity Assay to monitor cytotoxicity in HEK293 cells - 32 hour (AID 1224881); further: nearly all actives have a fitted effect of over 40% in size
Procedure, shortened: as §2

[19] = qHTS RealTime-Glo MT Cell Viability Assay in HepG2 cells - 24 hour (AID 1224867); further: nearly all actives have a fitted effect of over 50% in size
Procedure, shortened: as §6

[20] = qHTS RealTime-Glo MT Cell Viability Assay in HepG2 cells - 40 hour (AID 1224870); further: nearly all actives have a fitted effect of over 50% in size
Procedure, shortened: as §3
On the % scale 0 is the no-effect control and ±100 the full control effect.

CCCCCCC1CCC(=O)O1 (stereo not given)
inactive: Potency [1] | outcome [2] | outcome [3] | Potency [4] | outcome [5] | Potency [6] | outcome [7] | Potency [8] | Potency [9] | outcome [10] | max response [11] 4.76% | outcome [12] | outcome [13] | Potency [14] | outcome [15] | Potency [16] | Potency [17] | outcome [18]

CC1(C)OC[C@@H](COC(=O)CCc2ccc(OC[C@@H](O)CNCCNC(=O)N3CCOCC3)cc2)O1
inactive: Potency [1] | outcome [2] | outcome [3] | Potency [4] | outcome [5] | outcome [19] | Potency [6] | outcome [7] | Potency [20] | Potency [8] | Potency [9] | outcome [10] | max response [11] 4.31% | outcome [12] | outcome [13] | Potency [14] | outcome [15] | Potency [16] | Potency [17] | outcome [18]

COc1cc(C(=O)OC(COCCC(C)C)CN2CCOCC2)cc(OC)c1OC (stereo not given)
inactive: Potency [1] | outcome [2] | outcome [3] | outcome [19] | Potency [6] | outcome [7] | Potency [20] | Potency [8] | Potency [9] | outcome [10] | max response [11] -2.35% | outcome [12] | outcome [13] | Potency [14] | outcome [15] | Potency [16] | Potency [17] | outcome [18]

CC(=O)Oc1cccc(C)c1
inactive: Potency [1] | outcome [2] | outcome [3] | Potency [4] | outcome [5] | outcome [19] | Potency [6] | outcome [7] | Potency [20] | Potency [8] | Potency [9] | outcome [10] | max response [11] 2.59% | outcome [13] | Potency [14] | outcome [15] | Potency [16] | Potency [17] | outcome [18]

CCOC(=O)COC(=O)c1ccccc1C(=O)OCC
inactive: Potency [1] | outcome [2] | outcome [3] | Potency [4] | outcome [5] | outcome [19] | Potency [6] | outcome [7] | Potency [20] | Potency [8] | Potency [9] | outcome [10] | max response [11] 11% | outcome [12] | outcome [13] | Potency [14] | outcome [15] | Potency [16] | outcome [18]

CC(C)(C)c1ccc(-c2ccc(C(C)(C)C)cc2)cc1
inactive: Potency [1] | outcome [2] | outcome [3] | Potency [4] | outcome [5] | outcome [19] | Potency [6] | outcome [7] | Potency [20] | Potency [8] | Potency [9] | outcome [10] | max response [11] -2.15% | outcome [12] | outcome [13] | Potency [14] | outcome [15] | Potency [16] | Potency [17] | outcome [18]

CC1=CC(=O)[C@H]2C[C@@H]1C2(C)C
inactive: Potency [1] | outcome [2] | outcome [3] | outcome [19] | Potency [6] | outcome [7] | Potency [20] | Potency [8] | Potency [9] | outcome [10] | max response [11] -1.77% | outcome [12] | outcome [13] | Potency [14] | outcome [15] | Potency [16] | Potency [17] | outcome [18]

COCCOC[C@H](CC1(C(=O)NC2CCC(C(=O)O)CC2)CCCC1)C(=O)Oc1ccc2c(c1)CCC2 (stereo not given in full)
inactive: Potency [1] | outcome [2] | outcome [3] | Potency [4] | outcome [5] | outcome [19] | Potency [6] | outcome [7] | Potency [20] | Potency [8] | Potency [9] | outcome [10] | max response [11] 5.36% | outcome [12] | outcome [13] | Potency [14] | outcome [15] | Potency [16] | Potency [17] | outcome [18]

CCCCCCC#CC(=O)OC
inactive: Potency [1] | outcome [2] | outcome [3] | Potency [4] | outcome [5] | outcome [19] | Potency [6] | outcome [7] | Potency [20] | Potency [8] | Potency [9] | outcome [10] | max response [11] 11.4% | outcome [13] | Potency [14] | outcome [15] | Potency [17]

CCCCOCCOC(=O)CCCCCCCCC(=O)OCCOCCCC
inactive: Potency [1] | outcome [2] | outcome [3] | Potency [4] | outcome [5] | Potency [6] | outcome [7] | Potency [8] | Potency [9] | outcome [10] | max response [11] 7.25% | outcome [12] | outcome [13] | Potency [14] | outcome [15] | Potency [16] | Potency [17] | outcome [18]

Cc1ccc(C(=O)Nc2ccc(S(=O)(=O)O)c3cc(S(=O)(=O)O)cc(S(=O)(=O)O)c23)cc1NC(=O)c1cccc(NC(=O)Nc2cccc(C(=O)Nc3cc(C(=O)Nc4ccc(S(=O)(=O)O)c5cc(S(=O)(=O)O)cc(S(=O)(=O)O)c45)ccc3C)c2)c1
inactive: Potency [1] | outcome [2] | outcome [3] | Potency [4] | outcome [5] | outcome [19] | Potency [6] | Potency [8] | Potency [9] | outcome [10] | max response [11] 4.78% | outcome [12] | outcome [13] | Potency [14] | outcome [15] | Potency [16] | outcome [18]

CCCC(C)C(=O)OCC (stereo not given)
inactive: Potency [1] | outcome [2] | outcome [3] | Potency [4] | outcome [5] | outcome [19] | Potency [6] | outcome [7] | Potency [8] | Potency [9] | outcome [10] | max response [11] -2.71% | outcome [12] | outcome [13] | Potency [14] | outcome [15] | Potency [16] | outcome [18]

Nc1c2c(nc3c1CCC3)CCCC2
inactive: Potency [1] | outcome [2] | outcome [3] | Potency [4] | outcome [5] | outcome [19] | Potency [6] | outcome [7] | Potency [8] | Potency [9] | outcome [10] | max response [11] 0.303% | outcome [12] | outcome [13] | Potency [14] | outcome [15] | Potency [16] | outcome [18]
